Our source for the inhibition values is PubChem BioAssay AID624255 (Broad Institute, 2012).

Hit rate of the full screen: of about 77,000 compounds, about 4,600 (6%) were called active. Not shown: some 1% with an inconclusive outcome. The list comes from a sample in which actives are over-represented; it also holds similar structures and randomly drawn compounds. A number with no mark means an inactive call.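 Rule for the calls: active = mean inhibition above about 93%, with at least 55% of replicates each passing it (limit read from the data, passing the limit was not always enough); inconclusive = only one of those two conditions holds; inactive = neither condition holds.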

The nature of this assay: T. cruzi intracellular proliferation inhibitors, primary screen, cell-based, beta-gal Tulahuen parasites, NIH3T3 host, luminescence (AID 624255). The conditions noted are these: T. cruzi beta-gal in NIH3T3, GalScreen luminescence, 90 h; at 8.34 µM; hits give high values.
Usually inhibition stands for the relative decrease from the control value, in per cent. As for `O=C(C[C@H]1CC[C@H]2[C@@H](COC[C@H](O)CN2C(=O)c2ccccn2)O1)N1CCN(c2ccccc2)CC1`, the inhibition was -3.75%.
In the case of `CO[C@H]1CC[C@H]2CCOc3c(C#N)cccc3C(=O)N(C)CC3(CCCCC3)CC(=O)N(C)C[C@@H]1O2`, the inhibition was 13.3%.
In the case of `O=C(C[C@H]1CC[C@H]2[C@@H](COC[C@H](O)CN2C(=O)c2ccncc2)O1)NCc1cc(F)cc(F)c1`, the inhibition is 43.6%.
Then `C[C@@H]1CN([C@@H](C)CO)S(=O)(=O)c2ccc(C#Cc3ccc(F)cc3)cc2O[C@H]1CN(C)C(=O)NC1CCCC1`, with 114% (active); and `C[C@@H]1CCCCO[C@H](CN(C)C(=O)Nc2cccc3ccccc23)[C@H](C)CN([C@H](C)CO)C(=O)c2cc(NS(=O)(=O)c3cccs3)ccc2O1`, with 115% (active); and `CCC(=O)N(C)C[C@H]1[C@H](c2ccc(-c3ccccc3F)cc2)[C@@H](CO)N1C(C)=O`, with 8.38%.
For the compound `C[C@@H]1CN([C@@H](C)CO)C(=O)c2cc(C#CC(C)(C)O)cnc2O[C@@H]1CN(C)C(=O)C1CCOCC1`, the inhibition was -1.59%.
As for `COc1ccc(-c2cn(CC[C@@H]3CC[C@@H](NS(=O)(=O)c4ccccc4C)[C@H](CO)O3)nn2)cc1`, the inhibition was -38.7%.
`CS(=O)(=O)N1[C@H](C(=O)NCc2ccncc2)[C@@H](CO)[C@@H]2Cn3c(ccc(C4=CCCCC4)c3=O)[C@@H]21`: the inhibition is 58.6%.
For `C[C@H]1CCCCO[C@H](CN(C)CC2CC2)[C@@H](C)CN([C@@H](C)CO)C(=O)c2cc(NS(C)(=O)=O)ccc2O1`, the inhibition is 4.98%.
Turning to `C[C@@H]1CCCCO[C@@H](CN(C)C(=O)Cc2ccccc2)[C@@H](C)CN([C@@H](C)CO)C(=O)c2cc(NC(=O)c3ccccc3)ccc2O1`, the inhibition is 60.5%.
Regarding `C[C@@H]1CN([C@H](C)CO)C(=O)Cc2cc(NC(=O)CCN3CCOCC3)ccc2O[C@H]1CN(C)CC1CC1`, the inhibition is 37.8%.
Then `C[C@H](CO)N1C[C@H](C)[C@H](CN(C)C(=O)Nc2ccc(F)cc2)Oc2ncc(-c3cc4ccccc4o3)cc2C1=O`, with 119% (active).
`Cc1noc(C)c1S(=O)(=O)Nc1ccc2c(c1)C(=O)N([C@@H](C)CO)C[C@@H](C)[C@@H](CN(C)S(=O)(=O)c1ccccc1)OCCCC[C@H](C)O2`: the inhibition is -37.4%.
Then `COc1ccc(-c2ccc3c(c2)[C@H]2[C@H](CCN2C(=O)C2CCOCC2)[C@H](CO)N3C)cc1`, with 1.27%; and `CCCC#Cc1ccc2c(c1)O[C@H](CN(C)C(=O)C1CCCCC1)[C@H](C)CN([C@H](C)CO)S2(=O)=O`, with 68.4%; and `O=C(C[C@@H]1CC[C@H]2[C@@H](COC[C@H](O)CN2C(=O)Nc2ccc(Cl)cc2)O1)NCC1CC1`, with 9.76%.
Then `CN1c2ccc(-c3ccc(C#N)cc3)cc2[C@@H]2[C@@H](CCN2S(=O)(=O)c2cccc(F)c2)[C@@H]1CO`, with 72.5%.
As to `C[C@@H]1CCCCO[C@@H](CN(C)Cc2ccc(C(F)(F)F)cc2)[C@H](C)CN([C@H](C)CO)C(=O)c2cc(NS(=O)(=O)c3ccc(F)cc3)ccc2O1`, the inhibition is 56.1%.
For `C/C=C/c1ccc([C@H]2[C@@H](CO)N(C(=O)Cc3ccncc3)[C@@H]2CNC(C)=O)cc1`, the inhibition is 13.1%.
Take `CO[C@@H]1CC[C@@H]2CCOc3ccc(C#N)cc3C(=O)N(C)C[C@H](c3ccccc3)CC(=O)N(C)C[C@H]1O2`: the inhibition is 5.08%.
Take `COCC#Cc1ccc([C@@H]2[C@@H](CO)N3CCCCN(C(=O)NC4CCCC4)C[C@H]23)cc1`: the inhibition was 69.2%.
For `CC(=O)N1C[C@@H]2[C@H](c3ccccc31)[C@H](CO)N2C(=O)Nc1ccc(F)cc1`, the inhibition was -6.85%.
With `O=C(Nc1cc(F)ccc1F)N1CCCCN2[C@H](C1)[C@H](c1ccc(-c3cccnc3)cc1)[C@@H]2CO`, the inhibition was 89.5%.
Regarding `O=C(Nc1cccc(F)c1)N[C@@H]1CC[C@@H](CCn2cc(Cc3ccccc3)nn2)O[C@@H]1CO`, the inhibition was 42.3%.
With `O=C(C[C@H]1CC[C@@H]2[C@H](COC[C@H](O)CN2Cc2ccc(Oc3ccccc3)cc2)O1)N1CCN(c2ccccc2)CC1`, the inhibition is 117% (active).
Then `COCC(=O)Nc1ccc2c(c1)[C@H]1C[C@H](CC(=O)NCc3ccc(OC)cc3)O[C@@H](CO)[C@H]1O2`, with 4.09%; and `CNC(=O)C[C@H]1CC[C@H]2[C@H](COc3ccc(NC(=O)Nc4cccc(C)c4)cc3C(=O)N2C)O1`, with 12.8%; and `COc1cccc(-c2ccc3n(c2=O)C[C@@H]2[C@@H](CO)[C@H](C(=O)NCC4CC4)N(C(=O)NC(C)C)[C@H]32)c1`, with -3.92%.
Regarding `O=C(C1CCC1)N1CCCCN2[C@H](CO)[C@H](c3ccc(-c4ccncc4)cc3)[C@@H]2C1`, the inhibition is 99.7% (active).
Then `Cn1cnc(S(=O)(=O)N2CC[C@@H]3[C@H]2c2cc(C#Cc4cccc(F)c4)ccc2N[C@@H]3CO)c1`, with -22.2%.
For `CCS(=O)(=O)Nc1ccc2c(c1)C(=O)N(C)[C@@H]1CC[C@H](CC(=O)N[C@H]3CCN(Cc4ccccc4)C3)O[C@@H]1CO2`, the inhibition was 46.2%.
On to `CN(C)C(=O)c1ccc(-c2ccc([C@@H]3[C@H](CO)N4CCCCN(S(C)(=O)=O)C[C@@H]34)cc2)cc1`, for which the inhibition was 103% (active).
On to `CNC[C@@H]1Oc2cc(-c3ccccc3OC)ccc2S(=O)(=O)N([C@@H](C)CO)C[C@H]1C`, for which the inhibition was 42.1%.
As to `COc1ccc(NC(=O)Nc2ccc3c(c2)C(=O)N([C@H](C)CO)C[C@@H](C)[C@H](CN(C)Cc2ccc(Cl)c(Cl)c2)OCCCC[C@@H](C)O3)cc1`, the inhibition is 126% (active).
Turning to `OC[C@H]1[C@@H](c2ccc(C#CC3(O)CCCC3)cc2)[C@H]2CN(Cc3cncnc3)CCCCN21`, the inhibition was 60.8%.
Turning to `C[C@@H]1CCCCO[C@@H](CN(C)Cc2ccc(C(=O)O)cc2)[C@H](C)CN([C@@H](C)CO)C(=O)c2cc(NC(=O)C3CCCCC3)ccc2O1`, the inhibition was -8.6%.
For `COc1ccccc1C#Cc1ccc([C@@H]2[C@H](CO)N3CCCCN(C(=O)C4CC4)C[C@@H]23)cc1`, the inhibition is 110% (active).
`COc1ccc(-c2ccc3c(c2)[C@H]2[C@H](CCN2S(=O)(=O)c2ccccc2F)[C@H](CO)N3)cc1`: the inhibition is 14.9%.
With `Cc1ccc(S(=O)(=O)N(C)C[C@@H]2OCc3ccccc3-c3c(n(C)c4ccccc34)C(=O)N([C@@H](C)CO)C[C@@H]2C)cc1`, the inhibition is 60.7%.
Consider `CS(=O)(=O)N1CCCCN2[C@@H](CO)[C@@H](c3ccc(Br)cc3)[C@@H]2C1`, for which the inhibition was -42.1%.
With `COc1ccc(NC(=O)Nc2ccc3c(c2)C(=O)N([C@H](C)CO)C[C@H](C)[C@@H](CN(C)Cc2ccc(C(=O)O)cc2)OCCCC[C@H](C)O3)cc1`, the inhibition is 51%.
Then `CCC(=O)N(C)C[C@H]1Oc2cc(C#CC3CC3)ccc2S(=O)(=O)N([C@H](C)CO)C[C@H]1C`, with -39.9%.
As to `COc1ccccc1NC(=O)N1CCCCN2[C@@H](CO)[C@@H](c3ccc(C#Cc4ccccc4)cc3)[C@@H]2C1`, the inhibition is 94.4%.
For `C[C@@H]1CCCCO[C@@H](CN(C)C(=O)Nc2ccc(F)cc2)[C@H](C)CN([C@@H](C)CO)C(=O)c2cc(NS(C)(=O)=O)ccc2O1`, the inhibition was 23.8%.
On to `COCc1cn(CC[C@H]2CC[C@H](NC(=O)Nc3ccc4c(c3)OCO4)[C@@H](CO)O2)nn1`, for which the inhibition was -12.8%.
Turning to `C[C@@H](O)C#Cc1ccc([C@@H]2[C@H](CO)N3CCCCN(S(=O)(=O)c4ccccc4)C[C@@H]23)cc1`, the inhibition is 107% (active).
As to `O=C([C@H]1N[C@H]2c3ccc(-c4ccccc4)c(=O)n3C[C@H]2[C@@H]1CO)N1CCOCC1`, the inhibition was -8.75%.
As for `N#C[C@@H]1[C@@H](c2ccc(C#Cc3cccc(F)c3)cc2)[C@@H](CO)N1C(=O)C1CCC1`, the inhibition is 101% (active).
With `COc1ccccc1-c1ccc2c(c1)[C@H]1[C@H](CCN1S(=O)(=O)c1ccccc1)[C@@H](CO)N2`, the inhibition is 77.3%.
On to `C[C@@H]1CN([C@H](C)CO)C(=O)c2cc(NC(=O)Nc3ccc(C(F)(F)F)cc3)ccc2O[C@@H](C)CCCCO[C@@H]1CN(C)Cc1ccc(C(F)(F)F)cc1`, for which the inhibition was 86.3%.
Turning to `CC(C)C#Cc1ccc([C@H]2[C@H](CO)N3CCCCN(C(=O)c4ccc(F)cc4)C[C@@H]23)cc1`, the inhibition was 80.8%.
With `Cn1cnc(S(=O)(=O)N2C[C@@H](O)COC[C@H]3O[C@H](CC(=O)N4CCN(c5ccccc5)CC4)CC[C@@H]32)c1`, the inhibition was -64.3%.
Regarding `O=C(NCC[C@@H]1CC[C@@H](NC(=O)c2ccccc2F)[C@H](CO)O1)c1ccc2c(c1)OCO2`, the inhibition is 20.7%.
For `CN(C)CC#Cc1ccc([C@H]2[C@@H](CO)N(C(=O)C3CCC3)[C@H]2C#N)cc1`, the inhibition is 69.2%.
On to `COc1ccc(S(=O)(=O)Nc2ccc3c(c2)C(=O)N([C@H](C)CO)C[C@H](C)[C@H](CN(C)Cc2ccc(C(F)(F)F)cc2)O3)cc1`, for which the inhibition was 100% (active).
As to `C[C@@H]1CCCCO[C@H](CN(C)C(=O)NC2CCCCC2)[C@H](C)CN([C@@H](C)CO)C(=O)c2cc(NC(=O)Nc3ccc(F)cc3)ccc2O1`, the inhibition was 93.1%.
For `COc1ccc(NC(=O)Nc2ccc3c(c2)C(=O)N([C@@H](C)CO)C[C@@H](C)[C@H](CN(C)C(=O)NC(C)C)OCCCC[C@H](C)O3)cc1`, the inhibition was 19.2%.
On to `CCCN1C[C@H](C)[C@@H](OC)CN(C)C(=O)c2cc(NS(=O)(=O)CC)ccc2OC[C@H]1C`, for which the inhibition is -88%.
